Source: PubChem BioAssay
“And” between values parts separate entries of the source, which are not always exact repeats. Equal entries are not always repeated. Unmarked numbers belong to inactive results. The source made the active and inactive calls.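 The calls were made as follows, unless noted: active = mean inhibition over 43.08%, the solvent-only control mean plus 3 SD; inactive = the rest.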

Columns and labels:
[1] = target: Nuclear receptor coactivator 3 (Homo sapiens) (UniProt Q9Y6Q9); assay: NCOA3 GAL4-fusion reporter inhibition – cell-based, luminescence, quadruplicate, confirmation (AID 588792); settings: HEK293 GAL4-SRC3 luciferase reporter, at 3.6 µM, active compounds read high;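 also: 0% = DMSO treated cells and 100% = gossypol at 36 µM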
Sequence of Nuclear receptor coactivator 3 (Homo sapiens) (Q9Y6Q9 whole entry, looked up, the tested form may be a part): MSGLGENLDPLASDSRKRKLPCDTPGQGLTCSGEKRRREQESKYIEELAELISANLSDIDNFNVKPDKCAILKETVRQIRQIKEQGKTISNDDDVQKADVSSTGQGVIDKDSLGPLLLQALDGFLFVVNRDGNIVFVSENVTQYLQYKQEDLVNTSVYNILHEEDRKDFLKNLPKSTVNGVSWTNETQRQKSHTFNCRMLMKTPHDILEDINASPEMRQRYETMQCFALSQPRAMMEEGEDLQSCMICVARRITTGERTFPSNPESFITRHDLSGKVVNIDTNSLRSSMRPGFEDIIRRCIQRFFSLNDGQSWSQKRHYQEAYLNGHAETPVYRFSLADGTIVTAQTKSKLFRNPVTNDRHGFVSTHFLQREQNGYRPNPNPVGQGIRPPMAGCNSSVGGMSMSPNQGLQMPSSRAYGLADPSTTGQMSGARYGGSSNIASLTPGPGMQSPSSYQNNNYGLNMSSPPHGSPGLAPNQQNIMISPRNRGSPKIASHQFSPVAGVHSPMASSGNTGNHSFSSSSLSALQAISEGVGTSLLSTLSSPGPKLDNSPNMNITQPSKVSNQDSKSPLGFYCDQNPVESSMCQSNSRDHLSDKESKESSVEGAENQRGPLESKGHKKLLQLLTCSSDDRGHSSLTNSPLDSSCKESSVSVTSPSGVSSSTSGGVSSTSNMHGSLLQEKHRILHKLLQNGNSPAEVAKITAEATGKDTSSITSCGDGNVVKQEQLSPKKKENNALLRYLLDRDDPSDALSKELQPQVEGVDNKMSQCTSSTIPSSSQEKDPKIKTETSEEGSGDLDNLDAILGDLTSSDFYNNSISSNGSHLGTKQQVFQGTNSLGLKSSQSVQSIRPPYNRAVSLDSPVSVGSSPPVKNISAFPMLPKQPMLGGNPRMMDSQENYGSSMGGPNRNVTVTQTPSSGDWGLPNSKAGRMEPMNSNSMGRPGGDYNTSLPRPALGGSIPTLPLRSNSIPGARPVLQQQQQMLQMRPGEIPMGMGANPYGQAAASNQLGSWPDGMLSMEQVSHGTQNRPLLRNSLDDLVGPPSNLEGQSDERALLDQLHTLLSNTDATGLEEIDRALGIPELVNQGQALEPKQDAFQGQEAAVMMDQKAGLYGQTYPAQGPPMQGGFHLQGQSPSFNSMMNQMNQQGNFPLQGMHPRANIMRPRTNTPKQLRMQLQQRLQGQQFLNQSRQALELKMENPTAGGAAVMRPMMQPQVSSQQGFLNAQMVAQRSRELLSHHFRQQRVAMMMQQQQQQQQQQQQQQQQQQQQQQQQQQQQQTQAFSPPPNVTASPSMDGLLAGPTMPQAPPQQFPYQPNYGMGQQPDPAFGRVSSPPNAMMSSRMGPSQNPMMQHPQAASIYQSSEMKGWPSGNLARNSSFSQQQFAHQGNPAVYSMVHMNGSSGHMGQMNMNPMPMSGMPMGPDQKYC

[2] = test system: transactivating tegument protein VP16 (Human herpesvirus 1), Gal4-VP16 luciferase reporter; assay: repression of VP16-driven luciferase reporter – cell-based, luminescence, high throughput, counter-screen for SRC3 inhibitor project (AID 588794; in the data active = inhibition above about 30%); settings: mammalian cells, at 3.6 µM, active compounds read high
[3] = target: Nuclear receptor coactivator 1 (Homo sapiens) (UniProt Q15788); assay: NCOA1 GAL4-fusion reporter inhibition – cell-based, luminescence, quadruplicate, confirmation (AID 588820;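 active = mean inhibition above 46.68%, the untreated control wells mean plus 3 SD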;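 also: 0% = DMSO wells and 100% = gossypol 36 µM treated wells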); settings: HEK293 GAL4-SRC1 luciferase reporter, at 3.6 µM, active compounds read high
Sequence of Nuclear receptor coactivator 1 (Homo sapiens) (Q15788 whole entry, looked up, the tested form may be a part): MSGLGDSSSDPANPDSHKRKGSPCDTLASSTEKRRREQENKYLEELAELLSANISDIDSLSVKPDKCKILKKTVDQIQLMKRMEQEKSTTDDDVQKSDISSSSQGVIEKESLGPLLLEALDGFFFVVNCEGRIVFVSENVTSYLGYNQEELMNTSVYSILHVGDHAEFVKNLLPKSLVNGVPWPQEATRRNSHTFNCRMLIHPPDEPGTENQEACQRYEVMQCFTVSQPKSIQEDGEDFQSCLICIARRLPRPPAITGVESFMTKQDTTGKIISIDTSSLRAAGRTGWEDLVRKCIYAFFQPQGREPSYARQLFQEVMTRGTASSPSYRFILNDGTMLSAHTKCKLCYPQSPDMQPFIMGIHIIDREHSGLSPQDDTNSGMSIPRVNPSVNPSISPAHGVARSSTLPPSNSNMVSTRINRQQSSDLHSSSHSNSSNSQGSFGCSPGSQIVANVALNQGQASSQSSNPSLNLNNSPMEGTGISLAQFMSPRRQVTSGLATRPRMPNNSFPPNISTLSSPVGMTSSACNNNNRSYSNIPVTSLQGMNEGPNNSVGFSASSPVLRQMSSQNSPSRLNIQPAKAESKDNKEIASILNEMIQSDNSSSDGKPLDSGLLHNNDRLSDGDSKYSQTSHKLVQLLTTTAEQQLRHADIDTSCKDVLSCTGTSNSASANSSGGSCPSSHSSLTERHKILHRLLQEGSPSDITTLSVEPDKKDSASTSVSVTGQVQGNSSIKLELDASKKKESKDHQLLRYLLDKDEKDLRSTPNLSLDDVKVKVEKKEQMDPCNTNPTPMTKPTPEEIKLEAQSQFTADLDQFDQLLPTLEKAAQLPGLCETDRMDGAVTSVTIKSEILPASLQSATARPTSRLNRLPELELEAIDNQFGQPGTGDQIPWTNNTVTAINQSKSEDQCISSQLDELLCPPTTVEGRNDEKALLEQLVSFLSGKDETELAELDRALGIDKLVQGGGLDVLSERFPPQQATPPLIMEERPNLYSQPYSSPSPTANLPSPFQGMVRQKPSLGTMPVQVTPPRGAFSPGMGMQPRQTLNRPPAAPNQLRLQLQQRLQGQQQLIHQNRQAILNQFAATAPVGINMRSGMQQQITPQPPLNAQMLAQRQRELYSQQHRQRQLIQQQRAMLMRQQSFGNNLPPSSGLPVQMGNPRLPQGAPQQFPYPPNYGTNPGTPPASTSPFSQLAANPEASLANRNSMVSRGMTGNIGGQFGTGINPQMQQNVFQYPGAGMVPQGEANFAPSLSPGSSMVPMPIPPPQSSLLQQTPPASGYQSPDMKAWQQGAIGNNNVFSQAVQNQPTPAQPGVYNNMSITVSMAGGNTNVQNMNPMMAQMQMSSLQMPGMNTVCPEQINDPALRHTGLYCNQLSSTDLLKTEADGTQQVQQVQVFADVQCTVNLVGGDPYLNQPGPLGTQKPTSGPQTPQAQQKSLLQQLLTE

[4] = repression of VP16-driven luciferase reporter – cell-based, luminescence, high throughput, counter-screen for SRC1 inhibitor project (AID 588824; in the data active = inhibition above about 25%); settings: cell-based VP16 transactivation luciferase luminescence; at 3.6 µM; active compounds read high

C=CC[n+]1ccc(/C=C2\C=Cc3cc(C)ccc3N2CC)c2ccccc21
inhibition [1]: 79.4% (active) | inhibition [2]: 86% (active) | inhibition [3]: 63.8% (active) | inhibition [4]: 86.7% (active)

COc1ccc(-n2c(C)c(C(C)=O)c3cc(OC(C)=O)ccc32)cc1
inhibition [1]: 77.5% (active) | inhibition [2]: 55% (active) | inhibition [3]: 65.2% (active) | inhibition [4]: 60.4% (active)

Oc1ccc(-c2n[nH]c(=S)n2-c2ccc3c(c2)OCCO3)c(O)c1
inhibition [1]: 50% (active) | inhibition [2]: 34% (active) | inhibition [3]: 20.9% | inhibition [4]: 43.7% (active)

CCc1nc(Cl)c(C#N)c2c1CCCC2
inhibition [1]: 43.2% (active) | inhibition [2]: 34.1% (active) | inhibition [3]: 34.8% | inhibition [4]: 28.9% (active)

Cc1ccc(S(=O)(=O)N2C[C@@H]3CCCC[C@@H]3[C@@H](C)[C@H]2c2cn(Cc3ccccc3)c3ncccc23)cc1
inhibition [1]: 22.3% | inhibition [2]: 47.6% (active) | inhibition [3]: 25.8% | inhibition [4]: 42.2% (active)

COc1ccc(Cc2noc(CN3CCN(c4ccc(Cl)cn4)CC3)n2)cc1OC
inhibition [1]: 14.7% | inhibition [2]: 21.5% | inhibition [3]: 6.4% | inhibition [4]: 33% (active)

CCN(CC)c1ccc(/C=N/NC(=O)CCC(=O)NCc2ccccc2)c(O)c1
inhibition [1]: 22.7% | inhibition [2]: 21.6% | inhibition [3]: 12.5% | inhibition [4]: 28.9% (active)

CC[n+]1ccccc1/C=C/c1ccc(N(C)C)cc1
inhibition [1]: 15.6% | inhibition [2]: 47.5% (active) | inhibition [3]: 15.4% | inhibition [4]: 40.1% (active)

CC(=O)N(C)C1=C(N2CCOCC2)C(=O)c2ccccc2C1=O
inhibition [1]: -0.07% | inhibition [2]: 35.7% (active) | inhibition [3]: 14.2% | inhibition [4]: 21.9%

CCOC(=O)c1c(C)n(C)c2ccc(OC)c(NC(=O)c3cccs3)c12
inhibition [1]: 22.9% | inhibition [2]: 35.7% (active) | inhibition [3]: 41.6% | inhibition [4]: 44.5% (active)

CCOc1cc(Br)cc(/C=N/NC(=O)c2cccnc2)c1O
inhibition [1]: 33% | inhibition [2]: 44.3% (active) | inhibition [3]: 27.3% | inhibition [4]: 36.9% (active)

Nc1ncnc(NCc2ccccc2)c1[N+](=O)[O-]
inhibition [1]: 38.8% | inhibition [2]: 26.7% | inhibition [3]: 38.1% | inhibition [4]: 42.4% (active)

Cc1ccc(-c2cc3c(N=O)c4ccccc4c-3n[nH]2)cc1
inhibition [1]: 66.2% (active) | inhibition [2]: 59.7% (active) | inhibition [3]: 30.2% | inhibition [4]: 53% (active)

C=CCOc1ccccc1CNc1ccc2c(c1)OCCO2
inhibition [1]: 25.2% | inhibition [2]: 12.4% | inhibition [3]: -17.1% | inhibition [4]: -30.1%

COc1ccc(-c2nsc3c(N4CCCCC4)ncnc23)cc1
inhibition [1]: 32.4% | inhibition [2]: 20.4% | inhibition [3]: 1.39% | inhibition [4]: -6.65%

Cc1ccc2nc(-c3ccncc3)c(NC3CCCC3)n2c1
inhibition [1]: 38.8% | inhibition [2]: 29.2% | inhibition [3]: 27.3% | inhibition [4]: 25.7% (active)

O=C(NC1CCCCCCC1)C1c2ccccc2C(=O)N1Cc1cccs1 (configuration not stated)
inhibition [1]: 5.02% | inhibition [2]: 14.6% | inhibition [3]: 4.81% | inhibition [4]: 9.14%

O=C(NCc1ccccc1)c1csc(-c2cccnc2)n1
inhibition [1]: 54.8% (active) | inhibition [2]: 30.8% (active) | inhibition [3]: 42.7% | inhibition [4]: 37% (active)

CC(=O)c1c(C)n(-c2ccccc2)c2ccc(O)cc12
inhibition [1]: 50.6% (active) | inhibition [2]: 41.6% (active) | inhibition [3]: 44.7% | inhibition [4]: 37.9% (active)

COc1ccc(N/N=C(\C#N)C(=N)SCc2ccccc2)cc1
inhibition [1]: 25.9% | inhibition [2]: 34.2% (active) | inhibition [3]: 35.7% | inhibition [4]: 29.5% (active)

O=C(NC1CCCN(Cc2ccccc2F)C1)c1cccc(N2CCCC2=O)c1 (configuration not stated)
inhibition [1]: 3.31% | inhibition [2]: -7.69% | inhibition [3]: -4.75% | inhibition [4]: -1.08%

O=C(CCc1ccccc1)NC(c1cccs1)c1cc(Cl)c2cccnc2c1O (configuration not stated)
inhibition [1]: 55.5% (active) | inhibition [2]: 42% (active) | inhibition [3]: 45% | inhibition [4]: 45.9% (active)

COc1ccc(NS(=O)(=O)c2ccc(NC(=O)c3ccc(N(C)S(C)(=O)=O)cc3)cc2)c(OC)c1
inhibition [1]: 12.3% | inhibition [2]: 37% (active) | inhibition [3]: -6.59% | inhibition [4]: 36.6% (active)

Oc1ccc(C=NNc2ccccn2)c(O)c1
inhibition [1]: 76% (active) | inhibition [2]: -12.1% | inhibition [3]: 14.7% | inhibition [4]: -1.88%

CCN(CC)CCC(=O)Nc1cccc2c1C(=O)c1ccccc1C2=O
inhibition [1]: -12.3% | inhibition [2]: 21.1% | inhibition [3]: 8.87% | inhibition [4]: 25.7% (active)

Cc1ccc(-c2n[nH]c(=S)n2/N=C/c2ccncc2)cc1
inhibition [1]: 26% | inhibition [2]: 19.3% | inhibition [3]: 37.6% | inhibition [4]: 28.7% (active)

COC(=O)c1cc(Cl)cc(Cl)c1OS(=O)(=O)N(C)C
inhibition [1]: -11.6% | inhibition [2]: -46.8% | inhibition [3]: -212% | inhibition [4]: -59.6%

O=C(NNc1ccccc1)C(=O)NNc1ccccc1
inhibition [1]: 25.6% | inhibition [2]: 49.3% (active) | inhibition [3]: 8.21% | inhibition [4]: 48.9% (active)

Cc1nn(-c2ccccc2)c(Cl)c1C(=O)N1CCN(c2ncnc3c2cnn3-c2ccccc2)CC1
inhibition [1]: 25.8% | inhibition [2]: 31.4% (active) | inhibition [3]: 4.61% | inhibition [4]: 44.9% (active)

Cc1cc(/C=C2\Cc3ccccc3C2=O)c(C)n1-c1ccccc1
inhibition [1]: 53.5% (active) | inhibition [2]: 18.6% | inhibition [3]: 20.5% | inhibition [4]: -2.62%

CC(=NNc1nc2ccccc2o1)c1cc2ccccc2cn1
inhibition [1]: 88.8% (active) | inhibition [2]: 86.4% (active) | inhibition [3]: 80.6% (active) | inhibition [4]: 86.3% (active)

CN1CC(=O)N2C(c3ccc(Cl)cc3)c3[nH]c4ccccc4c3C[C@H]2C1=O (some centres not stated)
inhibition [1]: 41.6% | inhibition [2]: 29.5% (active) | inhibition [3]: 25% | inhibition [4]: 33.9% (active)

CCN(CC)CCNc1ccc(C)c2sc3ccc(O)cc3c(=O)c12
inhibition [1]: 41.5% | inhibition [2]: 34.1% (active) | inhibition [3]: 50% (active) | inhibition [4]: 31.8% (active)

c1nc2sc3c(c2c2nnnn12)CCCC3
inhibition [1]: 28% | inhibition [2]: 24.2% | inhibition [3]: 36.8% | inhibition [4]: 9.37%

CC1Sc2ccc(Cl)cc2-c2nc(N)ncc21 (configuration not stated)
inhibition [1]: 43.9% (active) | inhibition [2]: 32.3% (active) | inhibition [3]: 48.2% (active) | inhibition [4]: 39.7% (active)

C(C#CCCCCCCCCC[n+]1ccccc1)#CCCCCCCCCC[n+]1ccccc1
inhibition [1]: 58.9% (active) and 59.3% (active) | inhibition [2]: 70.3% (active) and 74.5% (active) | inhibition [3]: 41.7% | inhibition [4]: 73.4% (active)

CCn1ccnc1CN(C)Cc1cn[nH]c1-c1ccc(OC)c(F)c1
inhibition [1]: 36.8% | inhibition [2]: 26.1% | inhibition [3]: 34.3% | inhibition [4]: 28% (active)

Nc1nc(/C=C/c2cccnc2)nc(-c2ccccc2O)n1
inhibition [1]: -12.6% | inhibition [2]: 0.59% | inhibition [3]: -16.8% | inhibition [4]: 14.2%

CN(Cc1c(C(=O)N/N=C/c2ccccc2O)nnn1-c1nonc1N)C1CCCCC1
inhibition [1]: 66.8% (active) | inhibition [2]: 46.5% (active) | inhibition [3]: 59.7% (active) | inhibition [4]: 59.8% (active)

CCc1ccc2[nH]c3nc(N/N=C/c4cccc(O)c4)nnc3c2c1
inhibition [1]: 37.2% | inhibition [2]: 64.4% (active) | inhibition [3]: 22.6% | inhibition [4]: 59.5% (active)

O=C(CSC1=NCCS1)Nc1ccnc2ccccc12
inhibition [1]: 28.1% | inhibition [2]: 37.7% (active) | inhibition [3]: 27.5% | inhibition [4]: 37.9% (active)

O=C(N/N=C/c1cc(Cl)ccc1O)C(=O)Nc1ccccc1OC(F)(F)C(F)F
inhibition [1]: 29.3% | inhibition [2]: 38.3% (active) | inhibition [3]: 37.7% | inhibition [4]: 44.3% (active)

CCC(=O)c1ccc(Oc2nc3c(c(=O)n(C)c(=O)n3C)n2CC)cc1
inhibition [1]: 26.3% | inhibition [2]: 19.6% | inhibition [3]: 29.4% | inhibition [4]: 20.9%

COc1ccc(-n2c(=S)[nH]c3cc(C(=O)Nc4ccc(F)cc4)ccc3c2=O)c(OC)c1
inhibition [1]: 19.7% | inhibition [2]: 40.8% (active) | inhibition [3]: 26.5% | inhibition [4]: 44.6% (active)

O=C(Nc1ccc(N2CCN(C(=O)c3ccc(Cl)cc3)CC2)cc1)c1ccc2c(c1)OCCO2
inhibition [1]: 14.2% | inhibition [2]: 42% (active) | inhibition [3]: 1.25% | inhibition [4]: 42.5% (active)

Cc1cccc[n+]1CC(=O)/C=C1\N(C)c2ccccc2C1(C)C
inhibition [1]: 8.01% | inhibition [2]: 20.6% | inhibition [3]: -9.04% | inhibition [4]: 23.5%

O=C(Nc1nc(-c2ccc3ccccc3c2)cs1)C1CCN(S(=O)(=O)c2cccs2)CC1
inhibition [1]: 8.55% | inhibition [2]: 32.2% (active) | inhibition [3]: -6.77% | inhibition [4]: 33.2% (active)

N=c1c2c(-c3ccccc3)c(-c3ccccc3)n(Cc3ccccc3)c2ncn1CCCn1ccnc1
inhibition [1]: 26.8% | inhibition [2]: 62.5% (active) | inhibition [3]: 57.4% (active) | inhibition [4]: 62.8% (active)

CC(C)(C)c1ccc(/C=C2\SC(=O)N(CCNC(=O)c3cccc(S(=O)(=O)N4CCOCC4)c3)C2=O)cc1
inhibition [1]: -11.1% | inhibition [2]: -19.8% | inhibition [3]: -58.1% | inhibition [4]: -59.9%

O=C(C=P(c1ccccc1)(c1ccccc1)c1ccccc1)c1ccccc1-c1ccccc1C(=O)C=P(c1ccccc1)(c1ccccc1)c1ccccc1
inhibition [1]: 60.6% (active) | inhibition [2]: 83.9% (active) | inhibition [3]: 24.4% | inhibition [4]: 82.8% (active)

Cc1cc(=O)[nH]c(NN=Cc2cc(Br)ccc2O)n1
inhibition [1]: 76.2% (active) | inhibition [2]: 64% (active) | inhibition [3]: 51.2% (active) | inhibition [4]: 64.8% (active)

CCCCC(=O)NC(c1cccs1)c1cc(Cl)c2cccnc2c1O (configuration not stated)
inhibition [1]: 44.5% (active) | inhibition [2]: 40.6% (active) | inhibition [3]: 27.5% | inhibition [4]: 49.9% (active)

CN(C)C=Nc1c(C(=O)c2ccccc2)sc2nccc(N(C)C)c12
inhibition [1]: 20.3% | inhibition [2]: 16.3% | inhibition [3]: 30.8% | inhibition [4]: 16.9%
